Compounds with a hit are over-represented: about 2.7% of the library has one in this group of screens.
ERb SRC1 inh = inhibitors of ERβ-SRC1 coactivator interaction, primary screen, biochemical, TR-FRET, ERβ LBD, SRC-1 peptide; Estrogen receptor beta (Homo sapiens), Q92731; TR-FRET ER-beta LBD / SRC1-Cy5 peptide binding; receptor agonist-loaded with 1 µM estradiol; inhibition, % at 25.6 µM; 86,000 compounds, 1.3% hits; AID 633, 2007;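 active = compounds whose percent inhibition of the receptor-coactivator binding signal exceeds about 50% in the single-dose screen, limit read from the data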;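 also: 0% = receptor plus peptide wells without compound and 100% = peptide-only wells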
Target sequence (Q92731 whole entry, looked up, the tested form may be a part): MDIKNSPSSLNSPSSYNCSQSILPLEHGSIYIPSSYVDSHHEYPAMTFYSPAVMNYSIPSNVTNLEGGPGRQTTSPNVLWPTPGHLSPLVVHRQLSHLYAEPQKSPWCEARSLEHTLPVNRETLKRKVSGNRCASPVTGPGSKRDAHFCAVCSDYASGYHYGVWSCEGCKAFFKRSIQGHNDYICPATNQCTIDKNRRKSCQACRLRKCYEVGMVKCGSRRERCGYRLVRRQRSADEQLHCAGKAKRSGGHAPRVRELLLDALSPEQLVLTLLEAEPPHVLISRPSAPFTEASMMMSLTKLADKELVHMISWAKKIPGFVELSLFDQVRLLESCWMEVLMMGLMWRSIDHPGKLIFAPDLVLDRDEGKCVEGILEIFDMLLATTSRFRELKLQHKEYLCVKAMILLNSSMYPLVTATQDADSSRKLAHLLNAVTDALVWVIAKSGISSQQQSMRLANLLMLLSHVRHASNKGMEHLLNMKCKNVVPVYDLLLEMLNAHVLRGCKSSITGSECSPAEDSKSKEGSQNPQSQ
MRP1 act = H69AR viability gain despite doxorubicin, primary screen, MRP-1 activator project, H69AR cells, CellTiter-Glo | viability rescue | viability increase, % at 10 µM | 140,000 compounds, 0.61% hits | AID 799, 2007;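 active = viability gain under doxorubicin at or above a set limit, the compound median plus 3 SD, cut at about 4.7% in these data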;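 also: MRP-1 overexpressing cells given doxorubicin 25 µM after compound pretreatment; 18-22 h compound pretreatment then 72 h with doxorubicin before readout; 0% = doxorubicin-only wells and 100% = vehicle-treated cells without doxorubicin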
ERa coact inh = ERα–SRC-1 coactivator interaction inhibitors, primary screen, biochemical, TR-FRET, ERα LBD, estradiol-bound; Estrogen receptor (Homo sapiens), P03372; inhibition, % at 25.6 µM; AID 629, 2007; TR-FRET ER-alpha LBD / SRC-1 peptide; 86,000 compounds, 1.7% hits; in the data active = inhibition above about 50%;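 also: 0% = receptor plus peptide control and 100% = peptide only without receptor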
ERa SRC1 pot = enhancers of ERα–SRC-1 coactivator binding, primary screen, biochemical, TR-FRET, ERα LBD, low estradiol; 86,000 compounds, 1.3% hits; coactivator binding (% of control), % at 25.6 µM; TR-FRET ERalpha-LBD/SRC-Cy5 coactivator binding, 2 h; 100 = basal binding, no effect; in the data active = activity above about 200%;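 also: binding measured in presence of low estradiol as agonist stimulus; 0% = peptide alone without receptor and 100% = receptor with peptide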
MRP reversal = reversal of MRP1-mediated doxorubicin resistance, primary screen, H69AR cells, doxorubicin co-treatment; H69AR cells + 2 uM doxorubicin, CellTiter-Glo, 72 h; AID 602, 2007; 85,000 compounds, 0.04% hits; differential viability (reversal), % at 10 µM;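 active = viability drop by adding the cancer drug above about 55%, with treated viability meeting a 40% cutoff, limit read from the data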;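 also: viability without doxorubicin minus viability with 2 µM doxorubicin for each compound; larger differential means the compound sensitizes cells more to doxorubicin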
An asterisk follows results filed as active; x = not tested or not shown; [ ] = dose if it differs, or a comment.

SMILES | ERb SRC1 inh | MRP1 act | ERa coact inh | ERa SRC1 pot | MRP reversal
CC(=O)NS(=O)(=O)c1ccc(NC(=O)c2ccc3c(c2)C(=O)N(CCC(C)C)C3=O)cc1 | x | 0 | x | x | x
CCOC(=O)Cc1csc(NC(=O)c2c(-c3c(F)cccc3Cl)noc2C)n1 | 3 | -4 | -3 | 105 | -11
CCn1nc(C)c(/C=N/NC(=O)c2ccc3c(c2)c(C)c(C)n3Cc2ccccc2)c1C | x | 2 | x | x | x
CNc1oc(-c2ccccc2Cl)nc1P(=O)(c1ccccc1)c1ccccc1 | x | 4.7* | x | x | x
CNC(=O)CSc1nc2c(c(=O)n(C)c(=O)n2C)n1Cc1ccc(C)cc1 | 0 | -2 | 15 | 201* | 7
N#Cc1cc2ccccc2nc1SCC(=O)Nc1ccc(S(=O)(=O)N2CCCC2)cc1 | 23 | -2 | 16 | 289*[fluorescence artefact?] | -15
CC/C(=N/Nc1ccccc1)c1cnnc(-c2ccccc2)n1 | 60* | -4 | 82*[fluorescence artefact?] | 87 | 1
Cc1nc2ccc3nc(NC(=O)C4COc5ccccc5O4)sc3c2s1 (centres undefined) | 15 | -2 | 5 | 279* | -33
CCCC(=O)Nc1c(C)nn(C(=O)CCC)c1C | 3 | -2 | 5 | 278*[fluorescence artefact?] | -3
O=c1cc(-c2ccccc2Cl)c2c([nH]1)CCC2 | 57*[fluorescence artefact?] | -2 | 48 | 63 | 3
COc1ccc2cc(-c3cc(C(=O)O)c4ccccc4n3)ccc2c1 | x | 6.5* | x | x | x
CCc1c(C)nc(Nc2nc(C)c3cc(OC)ccc3n2)[nH]c1=O | -7 | -2 | -1 | 112 | -33
COc1ccc(S(=O)(=O)NCCc2csc(-c3cccnc3)n2)cc1 | -2 | -3 | -5 | 115 | 7
Cc1ccc(C(=O)Nc2nnc(C)s2)o1 | x | 9.0* | x | x | x
Cc1ccc(-c2nc3ccccc3s2)cc1S(=O)(=O)N1CCCC1 | -5 | 0 | 1 | 72 | -37
N#CC(C(=O)Nc1ccc(Cl)cc1)=C1Nc2ccccc2N1 | 6 | -5 | 54* | 163 | -11
O=C(c1cccc(Br)c1)c1cn(-c2ccccc2)nc1C(=O)c1ccccc1 | x | -1 | x | x | x
Cc1ccc(C(=O)Nc2nc3ccccc3n2CCN2CCCC2)cc1 | -2 | -2 | -8 | 284*[fluorescence artefact?] | -7
CCOc1ccc(NC(=O)c2cc3cc4ccc(OC)cc4nc3o2)cc1 | 45 | -1 | 56* | 194 | -4
Cc1csc(NC(=O)CSc2nnc3c4ccccc4nc(C(C)(C)C)n23)n1 | x | -6 | x | x | x
Cc1ccc(-n2c(=O)c3sccc3n(Cc3cc(=O)n4cc(Cl)ccc4n3)c2=O)cc1F | x | 3 | x | x | x
Cc1onc(-c2c(F)cccc2Cl)c1C(=O)NCc1ccco1 | 1 | 0 | -5 | 131 | 11
CS/C(=N\S(=O)(=O)c1ccccc1)c1ccccc1 | x | 0 | x | x | x
O=C(Nc1cccs1)OCCN1CCN(Cc2ccccc2)CCC1=O | x | -1 | x | x | x
CCCCNC(=S)N/N=C/c1ccccc1F | x | -1 | x | x | x
SMILES | ERb SRC1 inh | MRP1 act | ERa coact inh | ERa SRC1 pot | MRP reversal
Cc1ccc(C(=O)CSc2nnc(-c3ccc4[nH]c(C)c(C)c4c3)o2)cc1C | x | -5 | x | x | x
COc1ccc(NC(=O)c2c(F)cccc2F)cc1S(=O)(=O)Nc1ccc(Br)cc1 | x | 6.3* | x | x | x
CCCSc1nc(O)c(C(c2ccc(OC)c(O)c2)c2c(O)nc(SCCC)n(C)c2=O)c(=O)n1C | x | -2 | x | x | x
COc1cccc(-n2nnnc2SCC(=O)Nc2ccc(C(C)=O)cc2)c1 | 30 | 2 | 33 | 332* | 10
Cc1ccc(-n2c(Cn3nc(C(F)F)cc3C(F)F)n[nH]c2=S)cc1 | x | -2 | x | x | x
Cc1cc(C)c2nc(/N=C(\N)NC(=O)Nc3ccccc3)nc(C)c2c1 | x | -4 | x | x | x
COc1cc(NC(=O)c2cccs2)c(C(=O)OCC(=O)NCc2ccccc2)cc1OC | 3 | 0 | 16 | 269* | -3
Cn1c(=O)n(C/C=C/c2ccccc2)c(=O)c2c1nc1n2CCCN1c1ccc(F)cc1 | -8 | 5.3* | 15 | 85 | 4
COc1ccc(CC(NC(C)=O)C(=O)NC2CCN(C(=O)NCc3ccccc3)CC2)cc1OC (centres undefined) | 87*[fluorescence artefact?] | -1 | -5 | 117 | -5
O=S(=O)(N1CCCCC1)N1CCN(CC(O)COc2ccc3cc(Br)ccc3c2)CC1 (centres undefined) | -8 | 0 | -5 | 253* | 13
O=C(CSc1nc2c(c(=O)[nH]1)CCC2)Nc1cccc(Cl)c1 | 4 | -2 | 1 | 120 | 4
CC(C)CC(=O)Nc1ccc2oc(-c3ccncc3)nc2c1 | 13 | -1 | 41 | 105 | -2
CCOC(=O)c1cnc(-n2cc(C)cn2)nc1NCc1ccc2c(c1)OCO2 | 32 | -1 | 65*[fluorescence artefact?] | 100 | 1
COc1ccc(Cc2nc3ccc(S(=O)(=O)N4CCOCC4)cc3[nH]2)cc1 | -7 | -2 | 60* | 97 | 19
C=C(C)c1ccc(C(C)(C)NC(=O)N2CCN(C)CC2)cc1 | 5 | -3 | -2 | 537*[fluorescence artefact?] | 4
COc1cccc(C2CC(=O)N3CN(c4ccccc4F)CSC3=C2C#N)c1 (centres undefined) | -15 | -3 | -8 | 87 | 0
CC(C)c1ccc(NC(=O)CSc2ncccc2C(=O)Oc2cccc([N+](=O)[O-])c2)cc1 | x | -3 | x | x | x
Cc1ccc(C(=O)ONc2ccc(N=NC(=O)c3ccccc3O)cc2)cc1 | 52* | -3 | 72* | 131 | -2
CCOC(=O)C1CCCN(Cc2ccc(OC)cc2OC)C1 (centres undefined) | -7 | 30* | -10 | 124 | 0
CCOC(=O)c1c(COC(=O)c2ccco2)nc2ccccc2[n+]1[O-] | 4 | -1 | -11 | 84 | 25
CC1=CC(C)(C)n2c(O)c(N=N)c3cc(C)cc1c32 | x | -1 | x | x | x
CC1(C)C(=O)C2(CCCCC2)C(=O)OC1c1ccc(O)cc1 (centres undefined) | -6 | 1 | -7 | 218* | -5
CCOC(=O)/C(=N\Nc1ccccc1Cl)N1CCN(C)CC1 | x | 0 | x | x | x
O=C(Nc1ccc2nn(-c3ccccc3)nc2c1)c1ccc2c(c1)OCO2 | 36 | 0 | 51* | 181 | 41
COc1ccccc1-c1cc(-c2ccccc2)nc(SC(C(N)=O)c2ccccc2)c1C#N (centres undefined) | x | -4 | x | x | x
CCN(CC)S(=O)(=O)c1cccc(-c2nnc(SCCCC(=O)c3ccc(F)cc3)o2)c1 | 27 | -3 | 1 | 578*[fluorescence artefact?] | 13
CC(=O)c1c(COC(=O)c2ccncc2)nc2ccccc2[n+]1[O-] | 62*[fluorescence artefact?] | -1 | 50 | 34 | -7
c1ccc(C2CC(c3ccccc3)n3c(nc4ccccc43)N2)cc1 (centres undefined) | x | -5 | x | x | x

From PubChem BioAssay
